Source: PubChem (National Center for Advancing Translational Sciences (NCATS))
VDR inh – vitamin D3 receptor (human) inhibition. VDR-SRC2-3 peptide fluorescence polarization, 2 h. Potency, µM, inactives show max response, negative = inhibition, actives largely listed as inhibitors. AID 504847. 400,000 tested, 0.93% active. P11473; further: on the % scale 0 is the no-effect control and ±100 the full control effect
Target sequence (P11473 whole entry, looked up): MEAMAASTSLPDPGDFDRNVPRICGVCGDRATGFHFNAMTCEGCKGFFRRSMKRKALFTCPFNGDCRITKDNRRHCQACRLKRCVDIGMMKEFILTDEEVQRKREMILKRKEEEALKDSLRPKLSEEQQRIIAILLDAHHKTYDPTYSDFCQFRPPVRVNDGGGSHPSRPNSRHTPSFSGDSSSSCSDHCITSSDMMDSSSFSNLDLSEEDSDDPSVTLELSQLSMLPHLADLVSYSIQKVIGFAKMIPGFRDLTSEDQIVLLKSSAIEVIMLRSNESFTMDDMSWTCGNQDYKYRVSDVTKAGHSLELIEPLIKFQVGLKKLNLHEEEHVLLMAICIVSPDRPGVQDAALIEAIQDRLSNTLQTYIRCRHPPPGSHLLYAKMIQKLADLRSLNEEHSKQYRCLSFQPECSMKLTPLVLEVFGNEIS
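The screen uses fluorescence polarization to detect compounds that interfere with recruitment of the SRC2-3 coactivator peptide to VDR; plates are read after 2 h at room temperature.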
Glioma ERSR ind – inducers of ER stress response in human glioma cells; 420,000 tested, 0.02% active; U87-MG GRP78 promoter luciferase reporter, 16 h; AID 602332; Potency, µM, for the others: top-dose activation, most hits filed as activators; further: series mostly up to about 76 µM; % of control where 0% means no effect; nearly all actives have a fitted effect of over 35% in size
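ERSR induction read as luciferase luminescence (Bright-Glo, 10 min at room temperature) in stably transfected human U87-MG glioma cells exposed to compounds for 16 h, using GRP78 as sensor.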
G9a block – blocks human histone lysine methyltransferase G9a. 350,000 tested, 8.8% active. Potency, µM (top dose mostly 102 µM), inactives show at the highest dose activity, negative = inhibition, most hits filed as inhibitors. Q96KQ7. G9a H3K9 monomethylation, AlphaScreen, 2 h; further: on the % scale 0 is the no-effect control and ±100 the full control effect; nearly all actives have a fitted effect of over 75% in size
Target sequence (Q96KQ7 913-1193 limits assumed): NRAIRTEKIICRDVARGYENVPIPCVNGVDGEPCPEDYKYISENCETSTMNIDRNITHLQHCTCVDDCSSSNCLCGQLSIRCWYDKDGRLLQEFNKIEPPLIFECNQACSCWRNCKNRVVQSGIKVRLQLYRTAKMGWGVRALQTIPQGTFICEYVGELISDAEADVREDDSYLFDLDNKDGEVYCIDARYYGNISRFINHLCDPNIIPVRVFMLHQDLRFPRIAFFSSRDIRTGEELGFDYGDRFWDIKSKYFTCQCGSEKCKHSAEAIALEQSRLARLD
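AlphaScreen detection with an anti-monomethyl H3K9 antibody quantified product after a 2 h room-temperature reaction containing 500 nM biotinylated H3K9 peptide, 20 µM SAM and 20 nM enzyme, which had been preincubated 15 min with compound.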
ALOX12 inh – inhibitors of human 12S-lipoxygenase ALOX12; purified 12hLO, xylenol orange hydroperoxide absorbance; Potency, µM (titrated, usually from 108 µM), without a hit: at the top dose activity change, negative = inhibition, hits mostly inhibitors; 580,000 tested, 1.1% active; further: on the % scale 0 is the no-effect control and ±100 the full control effect
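Purified human 12hLO (150 nM final) in 25 mM Hepes, 0.01% Triton X-100, pH 7.0 was preincubated 15 min at room temperature with compound. Then 40 uM arachidonic acid was added, 30 min. Hydroperoxide was read by Fe-XO absorbance ratio 573/405 nm.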
Sfp inh – inhibitors of Bacillus subtilis Sfp phosphopantetheinyl transferase; Potency, µM, for inactives: largest response in the series, negative = inhibition, usual class: inhibitors; AID 1490; 310,000 tested, 3.5% active; Biochemical Sfp PPTase activity, qHTS;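 further: the enzyme is Sfp with the accession as filed and its product quenches rhodamine fluorescence; 0% = enzyme reaction without inhibitor and -100% = no enzyme wells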
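Reaction rates are the 30-min fluorescence difference (ex 525, em 598 nm) in wells containing 15 nM Sfp, 5 uM rhodamine-CoA and 12.5 uM BHQ-2-YbbR at pH 7.6 with 10 mM MgCl2.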
* = called active by the depositor; u = inconclusive; x = not tested or not shown; ! = repeats disagree; [ ] = another dose, or the depositor's remark. The full list was thinned out, with hits kept by preference. The call rests on the fitted dose curve; in most records, active means well fitted curve in the direction sought with a large enough effect; inconclusive means small, poorly fitted or top-dose-only effect, or another doubt; inactive means no such curve, though single readings can be large; an effect the other way counts as inactive or inconclusive. Potency means the concentration at half of the fitted maximal effect.

SMILES | VDR inh | Glioma ERSR ind | G9a block | ALOX12 inh | Sfp inh
Oc1ccc(-c2csc(Nc3ccccn3)n2)cc1 | -22% | 2% | 71µM* | -4% | 3%
COc1ccc(N2CCN(C(=O)c3oc4ccccc4c3NC(=O)c3ccccc3OC)CC2)cc1 | 3% | -3% | 5.6µM* | -18% | x
CCn1c(=N)n(CC(=O)c2ccc(Cl)c(Cl)c2)c2ccccc21 | 7% | 5% | 19% | 4% | u
C=CCSc1nnc(N2C(=O)C(O)=C(C(=O)c3ccco3)C2c2ccccc2F)s1 (stereo unspecified) | -23% | 6% | x | 0.63µM* | 18µM*
CCOC(=O)CNC(=O)CSc1ccc2nnc(-c3ccc(F)cc3)n2n1 | u | -4% | 32µM* | u | 0%
CCOCCCNC(=O)CCSc1ccccc1 | x | x | x | -9% | x
CC(C)(C)OC(=O)C1=NOC2(C=CC(=O)C=C2)C1 | 28µM* | -12% | x | x | 5%
O=C(c1ccnc(Cl)c1)N1CCC(c2nc3cc(C(F)(F)F)ccc3s2)CC1 | x | x | x | -40% | x
CC1=C(C)C(C)=C(C#N)C(=C(C#N)C#N)N1 | -9% | -2% | 40µM* | 1.1µM* | -18%
Cc1cc(C)c2oc(-c3ccc(C)c(NC(=O)/C=C/c4ccco4)c3)nc2c1 | u | 0% | 10µM* | 50µM* | x
CC(=O)c1cccc(S(=O)(=O)NCCCN2CCOCC2)c1 | 8% | 0% | 1.4µM* | u | x
COc1cccc2cc(C(C)=O)c(=O)oc12 | -23% | -1% | -1%[12.7 µM] | 5% | -13%
COc1ccc(C(NC(=O)c2nc(-c3ccco3)sc2C)c2nccn2C)cc1 (stereo unspecified) | x | x | x | 33% | x
Cc1cc2c(Nc3ccc(O)cc3)ncnc2s1 | -1% | 2% | 56µM* | u | 1%
c1cc2c(cc1NC1CCCCCC1)OCO2 | u | -3% | 7.9µM* | -2% | u
COc1cccc(NC(=O)CN(C)CC(=O)Nc2ccc3c(c2)OCO3)c1 | -8% | -3% | x | -11% | x
CN(CCCc1[nH]nc(N)c1C#N)c1nc(-c2ccccc2)nc2ccccc12 | x | x | x | 36% | x
Cc1ccc(C(=O)NC(=S)Nc2ccc3c(c2)OCCO3)c(C)c1 | -5% | -5% | u | 13µM* | 1%
CCN(CC)CCCC(C)NC(=O)c1c(NC(=O)c2ccccc2)sc2c1CCCC2 (stereo unspecified) | -5% | -3% | 79µM* | u | -18%
COc1ccc(-n2cccc2C=O)cc1 | -15% | -3% | -11%[59 µM] | -20% | 12%
COc1cccc(/C=C/C(=O)OCc2ccc(C#N)cc2)c1OC | x | x | x | 1% | x
O=C(NCCNS(=O)(=O)c1cccc2nonc12)c1ccc2[nH]ccc2c1 | x | x | x | 14% | x
CC(C)(C)NC(=O)CSc1cc(C(=O)NC2CC2)c2ccccc2n1 | x | x | x | 14% | x
CCOC(=O)C1=C(C)N=c2s/c(=C\c3ccc(OC(C)=O)cc3)c(=O)n2C1/C=C/c1ccccc1 (stereo unspecified) | -15% | -3% | 20%[59 µM] | -27% | -10%
Cc1ccc(-c2noc([C@@H]3C[C@@H](O)CN3Cc3ccccc3O)n2)cc1F | x | x | x | 32µM* | x
SMILES | VDR inh | Glioma ERSR ind | G9a block | ALOX12 inh | Sfp inh
CCOC(=O)NC(=O)/C(C#N)=N\Nc1cccc(Cl)c1 | -9% | 3% | u | 0.4µM* | 12%
Fc1ccc(Sc2ncccc2Cl)cc1 | x | x | x | 15% | x
O=C(N/C(=C\c1ccco1)C(=O)N1CCOCC1)c1ccco1 | 11% | 9% | 32µM* | 0% | 28µM*
Cc1c(Nc2scc(-c3ccccc3)[n+]2-c2ccccc2)c(=O)n(-c2ccccc2)n1C | u | 3% | 28µM* | x | u
COc1ccc(/C=N/N2CCOCC2)cc1OCc1ccccc1 | 11% | 2% | 50µM* | 16% | -20%
CC(=O)NC1C(=O)N(CCOc2ccccc2)c2ccccc21 (stereo unspecified) | x | x | x | 17% | x
CCOC(=O)CSC1=C(C#N)C(c2ccccc2C)C2=C(CCCC2=O)N1 (stereo unspecified) | -6% | 1% | u | u | 14µM*
O=c1c(-c2ccccc2)coc2cc(O)cc(O)c12 | 28µM* | -1% | -48%[2.33 µM] | u | -104%
COc1ccccc1C1CN(c2ccccc2)N=C1c1cccs1 (stereo unspecified) | -7% | -2% | 365% | 6.3µM* | -2%
N#Cc1c(NC(=O)c2nc3ncccn3n2)sc2c1CCCCC2 | 6% | -1% | -15%[59 µM] | -8% | -22%
CC(NC(=O)CC12CC3CC(CC(C3)C1)C2)C12CC3CC(CC(C3)C1)C2 (stereo unspecified) | x | x | x | 1% | x
Cc1cc2oc(=O)cc(CN3CCCc4ccccc43)c2cc1C | -3% | 0% | 8.9µM* | u | -26%
CC(C)CNc1ccc2c(n1)C(C)(C(=O)Nc1cccnc1)CN(Cc1ccccc1)C2 (stereo unspecified) | x | x | x | 23%[176 µM] | x
Cc1ccc2nc(NC(=O)C3=NN(c4ccccc4)C(=O)CC3)sc2c1 | 14% | 3% | -26% | u | 1%
O=C(c1ccc(N2CCCC2)c([N+](=O)[O-])c1)N1CCc2ccccc2C1 | 0% | 6% | 28µM* | -1% | x
Cc1cccc[n+]1CC(=O)/C=C1\N(C)c2ccccc2C1(C)C | -6% | -2% | -13% | u | -2%
COc1ccc(C(=O)N[C@@H]2C(=O)Nc3c(c(C)nn3C)[C@H]2c2ccc3c(c2)OCCO3)cc1OC | x | x | x | -31% | x
CSc1ccc(-c2sc(Nc3cccc4ccccc34)n[n+]2-c2ccccc2)cc1 | 79µM* | -2% | x | u | 50µM*
C=CCn1c(C(c2ccccc2)c2ccccc2)n[nH]c1=S | 3% | -3% | 10µM* | -24% | -19%
Cc1cc(C(=O)O)ccc1N/C=C1\CCCC(C)C1=O (stereo unspecified) | 3% | -14% | u | 5% | 16%
CCc1cccc(CC)c1NC(=O)Cn1nc(C(=O)O)c2ccccc2c1=O | x | x | x | -17% | x
Cc1nc2ccc(C(=O)NCC(C)C)cc2nc1C | x | x | x | 13% | x
Cc1ccc(C(=O)NC(C(=O)N2CCCCC2)C2CCN(S(=O)(=O)C(C)C)CC2)cc1 (stereo unspecified) | x | x | x | -4% | x
Cc1ccc(C(=O)N/C(=C\c2ccco2)C(=O)N2CCCCC2)cc1 | -15% | -4% | 45µM* | u | 0%
CC(C)OC(=O)CC1C(=O)NCCN1C(=S)NC(=O)c1ccccc1 (stereo unspecified) | -10% | -4% | 32µM* | -13% | 18µM*
Cc1c(N2C(=O)CS/C2=N\N=C\c2ccc(Cl)cc2)c(=O)n(-c2ccccc2)n1C | 0% | -1% | 53%[12.7 µM] | 18% | 9%
CC(C)c1ccc(NC(=S)NCCc2c[nH]c3ccccc23)cc1 | 7% | -1% | 45µM* | 35µM* | 14%
CCOc1ccccc1NC(=O)N1CCC(c2nc3ccccc3[nH]2)CC1 | 12% | -5% | -44%[12.7 µM] | 7% | 11%
O=C(c1c(F)cccc1Cl)N1CCC2(CC1)OCCN2S(=O)(=O)c1ccccc1 | x | x | x | -61% | x
